According to PubChem BioAssay AID463173 (ICCB-Longwood Screening Facility, Harvard Medical School, 2010):
Out of some 52,000 compounds screened, about 1,700 (3.3%) were called active. Many of the other results were omitted from the sample, so actives are more common in it than they were. Unmarked numbers belong to inactive results. Rule as the data show it: active = survival mostly below about 52% (no sharp cut-off); inactive = mostly above about 56%.

test system: Wild type; test: S. aureus survival, RN4220 and DeltatarO strains – OD600, teichoic acid synthesis inhibitors, primary screen (AID 463173); conditions: S. aureus RN4220 wild type/DeltatarO growth, OD600, 18 h, hits give low values, screened at 18.75 µg/mL (by protocol)

Row | SMILES | survival
1 | COCCNC(=O)CSc1nc2cc3c(cc2c(=O)n1CCCCCC(=O)NCc1ccc(OC)cc1)OCO3 | 63%
2 | Cc1c(CNC(C)CCc2ccccc2)c(C(=O)O)c(C)n1Cc1ccc(F)cc1 (stereo unspecified) | 93%
3 | COc1ccc(OC)c(S(=O)(=O)NCCc2csc3nc(-c4ccccc4)nn23)c1 | -3% (active)
4 | Cc1cc(O)c(C(=O)c2cnc3c(c2)COc2ccccc2-3)cc1Cl | 64%
5 | NCC(O)CN1CCN(Cc2ccccc2)CC1 (stereo unspecified) | 105%
6 | COc1ccc(OC)c(-c2nc3c(C#N)c[nH]n3c2NC2CCCCC2)c1 | 102%
7 | Cc1ccc(Cn2c(Cc3ccccc3)nc3ccccc32)cc1 | -1% (active)
8 | CCn1c(CN2CCCCC2)nc2cc(NC(=O)COc3ccc(C(C)(C)C)cc3)ccc21 | 97%
9 | COc1cccc(CNC(=O)C(NS(=O)(=O)c2cccs2)C(C)C)c1 (stereo unspecified) | 94%
10 | N#Cc1c(Nc2cccc(F)c2)sc(C(=O)c2ccc(Cl)cc2)c1N | 101%
11 | CCOCCCn1c(SCC(=O)OCC)nc2c(sc3ccccc32)c1=O | 136%
12 | Clc1cccc(N2CCN(c3ncnc4c3nc3n4CCCC3)CC2)c1 | 117%
13 | CC1CCc2onc(C(=O)N3CCN(c4cccc(C(F)(F)F)c4)CC3)c2C1 (stereo unspecified) | 10% (active)
14 | Cc1ccc(OCCCn2c(C3CC(=O)N(c4cccc(Cl)c4)C3)nc3ccccc32)c(C)c1 (stereo unspecified) | 90%
15 | COc1ccc(NC(=O)C2=C(C)Nc3ncnn3C2c2cccn2C)cc1 (stereo unspecified) | 85%
16 | CN(C)CCCNC(=O)C(=O)NCC(c1ccc2c(c1)OCO2)N1CCOCC1 (stereo unspecified) | 124%
17 | COc1ccc(C)cc1NC(=O)C(=O)NCC1(c2ccccc2)CCCC1 | 94%
18 | CC(CN1CCCC1)OC(=O)c1ccc(F)cc1 (stereo unspecified) | 109%
19 | CCC(C(=O)OCc1cc(=O)n2nc(CCOC)sc2n1)c1ccccc1 (stereo unspecified) | 136%

Row | SMILES | survival
20 | CSc1ccc(CCNC(=O)c2cnn(-c3ccccc3)c2-n2cccc2)cc1 | 9% (active)
21 | Cc1ccc(Nc2nc3ccccc3c3nncn23)c(Cl)c1 | 132%
22 | O=C(NCCCN1CCN(c2ccccc2)CC1)c1nnc(Cc2ccc(F)cc2)o1 | 98%
23 | Clc1ccc(-c2nnn3c2nc(N2CCCCC2)c2ccccc23)cc1 | 45%
24 | O=C(Cn1c(=O)n(Cc2ccco2)c(=O)c2sc3ccccc3c21)Nc1ccc(F)cc1F | 84%
25 | CC(C)OCCCn1c(SCc2ccccc2C#N)nc2c(sc3ccccc32)c1=O | 76%
26 | Cc1cc(=O)[nH]c2nnc(SCc3c(F)cccc3Cl)n12 | 140%
27 | Cc1c(Cl)cccc1-c1ccc(/C=C(\C#N)c2nc3ccccc3[nH]2)o1 | 8% (active)
28 | Cc1[nH]c(=O)[nH]c(=O)c1/C=N\NC(=O)c1cc2ccccc2o1 | 111%
29 | COc1cccc(C(=O)Nc2ccc(-n3nncc3-c3ccc(Br)cc3)cc2)c1OC | 143%
30 | Cc1ccc(CN(C(=O)COc2cc(C)c(Cl)c(C)c2)c2ccccn2)o1 | 78%
31 | COc1ccc(C2Nc3ccccc3-n3c(-c4ccccc4)c4c(=O)n(C)c(=O)n(C)c4c32)cc1 (stereo unspecified) | -3% (active)
32 | COc1ccc(-c2cc(OC(=O)c3cccc(Cl)c3)c3c(C)oc(C)c3c(=O)c2)cc1OC | 76%
33 | COC(=O)c1sccc1S(=O)(=O)N(CC(=O)NCc1ccc(C)cc1)c1ccc(C)c(C)c1 | 74%
34 | N=c1nc(N)nc2n1NC(c1ccc(F)cc1)=CS2 | 108%
35 | Cc1ccc(Cl)c2c1N[C@@H](c1ccc(C(=O)O)cc1)[C@H]1CC=C[C@@H]21 | 10% (active)
36 | CCOC(=O)C1CCCN(S(=O)(=O)c2ccc3[nH]c(=O)oc3c2)C1 (stereo unspecified) | 88%
37 | CCCCN1C(=O)c2[nH]nc(-c3ccccc3O)c2C1c1ccc(OCc2ccccc2)c(OC)c1 (stereo unspecified) | 64%
38 | COc1ccccc1N1CCN(c2ncnc3c2cnn3-c2cccc(Cl)c2)CC1 | -4% (active)

Row | SMILES | survival
39 | CCc1ccc(CN(Cc2ccco2)C(=O)COc2ccccc2Cl)cc1 | 85%
40 | O=C(CSc1nc(-c2ccccc2)cn1-c1ccccc1)Nc1ccccc1 | 68%
41 | CC1CCCCN1CC(=O)N1CCN(C(=O)CN2CCCCC2C)CC1 (stereo unspecified) | 106%
42 | Cc1ccc(Cl)cc1N1CCN(C(c2ccc(F)cc2)c2nnc(-c3ccccc3)o2)CC1 (stereo unspecified) | 50%
43 | O=C(COC(=O)CCCC1=NS(=O)(=O)c2ccccc2N1)Nc1ccc(Br)cc1 | 81%
44 | COc1ccc(CCNC(=O)c2ccc3nc(CCc4ccccc4)oc3c2)cc1OC | 10% (active)
45 | Cc1ccccc1CNC(=O)c1ccc(Cn2c(SCc3cccc(F)c3)nc3cccnc32)cc1 | 70%
46 | CCCCOc1nnc(-c2ccc(OCC)cc2)c2ccccc12 | -1% (active)
47 | CCc1ccccc1NC(=O)CCNS(=O)(=O)c1ccc2c(c1)CCCC(=O)N2 | 73%
48 | NC(=Nc1ccccc1)SC1CC(=O)N(c2ccccc2)C1=O (stereo unspecified) | 113%
49 | CCOC(=O)C1CCCN(c2c(C(=O)c3ccc(C)cc3)cnc3ccc(OCC)cc23)C1 (stereo unspecified) | 2% (active)
50 | Cc1ccc(C)c(NC(c2ccccc2)c2nnc(-c3ccccc3F)o2)c1 (stereo unspecified) | 5% (active)
51 | Cc1cccc(Cn2c(CN3CCC(C(=O)NCCc4ccccc4)CC3)cc3ccccc32)c1 | 128%
52 | CC1(C)CC(=O)c2cc(-c3nc(-c4ccc(Cl)cc4)cs3)c(=O)n(-c3ccc(Cl)cc3)c2C1 | 67%
53 | CC(C(=O)NCC1CCCO1)N(C(=O)c1snc(C(N)=O)c1N)c1cccc(F)c1 (stereo unspecified) | 101%
54 | CCN(CC)CCN(C(=O)c1ccco1)c1nc2c(C)cccc2s1 | 98%
55 | CCOC(=O)c1oc2c(c1C)-c1nn(Cc3cccc(Cl)c3)cc1CC2 | 66%
56 | Cc1c(C(=O)NCc2ccccc2Cl)sc2nc[nH]c(=O)c12 | 82%
